# Assay results from PubChem BioAssay.
# A number with no mark means an inactive call.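 How the source made its calls: active means RAM network inhibition above 8.4% in each of two replicates, 3 SD over the compound average; inconclusive means above 8.4% inhibition in only one replicate; inactive means 8.4% inhibition or less in each replicate.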
# Assay: RAM signaling pathway blockade in yeast – S. cerevisiae, Pdr1DBD-CYC8 efflux-inhibited sensitized strain, primary screen (AID 1298);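 further: 0% = DMSO untreated cells without growth and 100% = 10 µM 1-NA-PP1 full growth; higher means more yeast growth rescued from 5-FOA killing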
# Details: S. cerevisiae cbk1-as DSE1-URA3 strain, 5-FOA growth OD615, 2 d; at 50 µM; active compounds read high
row,Compound,RAM network inhibition
1,COC(=O)c1ccsc1NC(=O)C1=COCCO1,2.35%
2,CC(=O)Oc1c(Cl)c(N2CCOCC2)c(OC(C)=O)c2ccccc12,2.47%
3,Cc1ccc2nc(N3CCOCC3)c3nncn3c2c1,1.57%
4,CC(C)n1c(C(O)c2ccccc2)nc2ccccc21 (stereo not given),4.24%
5,C=CCNC(=O)c1cnc2n(c1=O)CCS2,-1.87%
6,COc1ccc(-c2nnc3ccc(SCC(=O)N4CCCC4)nn23)cc1,0.16%
7,Cn1c(Cn2c(=O)sc3ccccc32)nnc1SCC(=O)NCCc1ccccc1,3.42%
8,CC(C)OCCCNC(=O)c1cc2c(=O)n(C)c3ccccc3c2n1C,3.23%
9,Cc1cc(-n2nc(C)cc2C)nc(NS(=O)(=O)c2ccccc2)n1,4.2%
10,COC(=O)c1ccc(C2C(C(=O)Nc3ccc(C)cc3C)=C(C)Nc3ncnn32)cc1 (stereo not given),8.36%
11,O=C(CC1NCCNC1=O)OCCCc1ccccc1 (stereo not given),5.29%
12,CCOC(=O)Nc1ccc2c(c1)N(C(=O)N(CC)CC)c1ccccc1CC2,2.11%
13,O=C(CSc1nnc2sc3ccccc3n12)NCc1ccc2c(c1)OCO2,4.54%
14,Cc1nc2sc(C(c3ccc(C(C)C)cc3)N3CCN(CCO)CC3)c(O)n2n1 (stereo not given),2.77%
15,CCOC(=O)c1ccc(NC(=O)CCC(=O)OC)cc1,3.41%
16,CC(=NCCc1ccccc1)C1=C(O)CSC1=O,1%
17,COC(=O)CN1C(=O)C(O)(CC(=O)c2ccc(Br)cc2)c2ccccc21 (stereo not given),3.19%
18,Cn1c(=O)c2c(SCC(=O)NCc3ccco3)nc(CC(C)(C)C)nc2n(C)c1=O,5.97%
19,CCn1c(C2CC(=O)N(c3cc(C)cc(C)c3)C2)nc2ccccc21 (stereo not given),4.85%
20,CCN(CC)CCCN1C(=O)C(O)=C(C(=O)c2ccc(C)o2)C1c1cccs1 (stereo not given),2.8%

row,Compound,RAM network inhibition
1,CCN(CC)S(=O)(=O)c1ccc(S(=O)(=O)N2CCN(CCC#N)CC2)cc1,-1.32%
2,CN(Cc1ccccc1)S(=O)(=O)c1ccc2[nH]c(=O)oc2c1,5.4%
3,Cc1c(C(=O)NCc2ccc3c(c2)OCO3)sc2nc(-c3ccccc3)cn12,6.39%
4,CC(=O)c1ccc(C(=O)Nc2ccc(N3CCOCC3)cc2)cc1,2.61%
5,C=CCn1c(CSc2nc3ccccc3s2)nnc1SCC(=O)OCC,9.66%
6,Cn1c(=O)[nH]c(=O)c2c1nc(NC1CCCCC1)n2CCO,3.67%
7,Cc1cc(NC(=O)NC2(C(F)(F)F)Oc3ccc(Cl)cc3O2)no1 (stereo not given),7.87%
8,O=C(CCc1nc2ccccc2[nH]1)N1CCN(C(=O)c2ccco2)CC1,1.88%
9,COc1ccccc1-c1coc2cc(O)cc(O)c2c1=O,0.05%
10,Cn1c(=O)c2c(SCC(=O)N3CCN(c4ccccc4)CC3)nc(C3CC3)nc2n(C)c1=O,6.69%
11,CCC(C)NC(=O)c1cnc2n(c1=O)CCS2 (stereo not given),1.25%
12,Cc1cccc(CSc2nnc(Cn3c(=O)sc4ccccc43)n2C)c1,4.9%
13,COC(=O)NCC(c1cccnc1)N1CCN(c2ccccc2F)CC1 (stereo not given),1.57%
14,COCCn1c(=O)[nH]c2cc(C(=O)NC3CCCCCC3)ccc2c1=O,4.43%
15,O=C(c1ccc2nc(N3CCOCC3)sc2c1)N1CCN(C(=O)c2ccco2)CC1,3.05%
16,COc1ccc(CCNC(=O)c2cc3ccccn3n2)c(OC)c1OC,-0.2%
17,Cc1nc2ccc(S(=O)(=O)NC(C(=O)NCc3ccco3)C(C)C)cc2s1 (stereo not given),-0.06%
18,CCOC(=O)c1c(C)oc2cc(Br)c(OC(C)C(=O)OCC)cc12 (stereo not given),0.98%
19,Cc1cc(SCC(=O)c2ccccc2)n2nc(C)nc2n1,2.67%
20,COc1ccccc1NC(=O)CSc1nc2ncccc2[nH]1,3.83%
